In the supplement of paper PMC6089552:
The campaign covered roughly 3,200 compounds. About 300 (9.4%) showed activity. Only a selection was taken, and actives are over-represented in it overall.

System: A673/TR/shEF
Assay: cell viability (LOESS-normalised, relative to median of negative controls) (log2 ratio); higher = more viable cells (less compound effect), active = hit call of the paper (over 3 MAD below the median)
Conditions: treatment time: 72 h
Method in brief: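 Doxycycline, present or absent from 24 h before compounds, was used to induce EWS-FLI1 shRNA knockdown in A673/TR/shEF Ewing sarcoma cells at 1,500 per well in 384-well plates. Cells then received library compounds at two or more concentrations, or DMSO controls, for three days. Viability was measured by CellTiter-Glo luminescence on an Envision reader, and per-plate LOESS correction, division by the negative-control median and log2 transformation followed.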

[1] = 0.25 µM, library screen: screen1, EWS-FLI1 expression: high (no doxycycline)
[2] = 0.25 µM, library screen: screen1, EWS-FLI1 expression: low (doxycycline-induced shRNA knockdown)
[3] = 2.5 µM, library screen: screen1, EWS-FLI1 expression: high (no doxycycline)
[4] = 2.5 µM, library screen: screen1, EWS-FLI1 expression: low (doxycycline-induced shRNA knockdown)
[5] = 0.25 µM, library screen: screen2, EWS-FLI1 expression: high (no doxycycline)
[6] = 0.25 µM, library screen: screen2, EWS-FLI1 expression: low (doxycycline-induced shRNA knockdown)
[7] = 2.5 µM, library screen: screen2, EWS-FLI1 expression: high (no doxycycline)
[8] = 2.5 µM, library screen: screen2, EWS-FLI1 expression: low (doxycycline-induced shRNA knockdown)
[9] = 0.103 µM, library screen: screen3, EWS-FLI1 expression: high (no doxycycline)
[10] = 0.103 µM, library screen: screen3, EWS-FLI1 expression: low (doxycycline-induced shRNA knockdown)
[11] = 0.308 µM, library screen: screen3, EWS-FLI1 expression: high (no doxycycline)
[12] = 0.308 µM, library screen: screen3, EWS-FLI1 expression: low (doxycycline-induced shRNA knockdown)
[13] = 0.926 µM, library screen: screen3, EWS-FLI1 expression: high (no doxycycline)
[14] = 0.926 µM, library screen: screen3, EWS-FLI1 expression: low (doxycycline-induced shRNA knockdown)
[15] = 2.8 µM, library screen: screen3, EWS-FLI1 expression: high (no doxycycline)
[16] = 2.8 µM, library screen: screen3, EWS-FLI1 expression: low (doxycycline-induced shRNA knockdown)
[17] = 8.3 µM, library screen: screen3, EWS-FLI1 expression: high (no doxycycline)
[18] = 8.3 µM, library screen: screen3, EWS-FLI1 expression: low (doxycycline-induced shRNA knockdown)
[19] = 25 µM, library screen: screen3, EWS-FLI1 expression: high (no doxycycline)
[20] = 25 µM, library screen: screen3, EWS-FLI1 expression: low (doxycycline-induced shRNA knockdown)

Measured: cell viability (log2)

COC(=O)C(O)[C@H]1C(C)(C)[C@@H](OC(C)=O)[C@@H]2CC3=C4CC(=O)O[C@@H](c5ccoc5)[C@]4(C)CCC3[C@@]1(C)C2=O (stereo not given in full)
inactive: [1] 0.11 | [2] 0.119 | [3] 0.15 | [4] 0.0885

CC(=O)O[C@H]1CC[C@@]2(C)C(=CC[C@H]3[C@@H]4CC[C@H]([C@H](C)CCCC(C)C)[C@@]4(C)CC[C@@H]32)C1
inactive: [1] 0.0694 | [2] 0.0487 | [3] 0.14 | [4] 0.0189

O=C(O)C1CC(C2CCCCN2)CN2CCCCC12 (stereo not given)
inactive: [1] 0.039 | [2] 0.0346 | [3] 0.146 | [4] 0.0208

CC(N)=NCCC[C@H](N)C(=O)O
inactive: [5] 0.0627 | [6] 0.0753 | [7] -0.0275 | [8] 0.0731

COc1ccccc1CNC(=O)CN(c1ccc(Cl)cc1)S(C)(=O)=O
inactive: [1] -0.0129 | [2] 0.0689 | [3] 0.0751 | [4] 0.0379

C=C1CCC(C2CC(=O)OC2=O)C(=O)CCC2C1CC2(C)C (stereo not given)
inactive: [1] 0.1 | [2] 0.128 | [3] 0.0855 | [4] 0.0593

Cc1nnc(SCC(=O)N2c3ccccc3-c3c(ssc3=S)C2(C)C)s1
inactive: [1] 0.0582 | [2] 0.0648 | [3] 0.115 | [4] 0.255

CC(C)=CCC/C(C)=C/C=C/C(C)=C/C=C/C(C)=C/C=C/C=C(C)/C=C/C=C(C)/C=C/C=C(\C)CCC=C(C)C
inactive: [1] 0.149 | [2] 0.105 | [3] 0.156 | [4] 0.123

CC(=O)O[C@@H]1CC2C(C)(C)C=CC(=O)[C@]2(C)C2CC[C@@]3(C)[C@H](c4ccoc4)OC(=O)C4OC43[C@@]21C (stereo not given in full)
inactive: [1] 0.059 | [2] 0.0804 | [3] 0.118 | [4] 0.149

NC1(C(=O)O)CCCC1
inactive: [1] 0.102 | [2] 0.137 | [3] 0.134 | [4] 0.192

NC1(C(=O)O)CC1
active: [5] -0.141 | [6] -0.0707
inactive: [1] 0.064 | [2] 0.0956 | [3] 0.122 | [4] 0.0925 | [7] 0.123 | [8] 0.0434

NC1(C(=O)O)CCCCC1
inactive: [5] 0.0492 | [6] 0.114 | [7] -0.0212 | [8] 0.0608

CN(C)C(=O)/C(=C\c1cccc(Br)c1)NC(=O)c1ccccc1
inactive: [1] 0.0622 | [2] 0.0915 | [3] 0.179 | [4] 0.181

O=C(O)c1cc2c(Cl)cc(Cl)cc2[nH]1
inactive: [1] 0.105 | [2] 0.0244 | [3] 0.0763 | [4] 0.0336

NCC1OC(OC2C(N)CC(N)C(OC3OC(CO)C(O)C(N)C3O)C2O)C(N)C(O)C1O (stereo not given)
inactive: [1] 0.0483 | [2] 0.0336 | [3] 0.164 | [4] 0.0237

C[S+]([O-])c1ccc(-c2nc(-c3ccc(F)cc3)c(-c3ccncc3)[nH]2)cc1 (stereo not given)
active: [3] -0.235 | 25 µM, library screen: screen1, EWS-FLI1 expression: high (no doxycycline) -0.108
inactive: 0.025 µM, library screen: screen1, EWS-FLI1 expression: low (doxycycline-induced shRNA knockdown) 0.136 | [1] 0.263 | [2] 0.121 | [4] 0.238 | 25 µM, library screen: screen1, EWS-FLI1 expression: low (doxycycline-induced shRNA knockdown) 0.274
0.29: 0.025 µM, library screen: screen1, EWS-FLI1 expression: high (no doxycycline)

COc1cc([S+](C)[O-])ccc1-c1nc2ncccc2[nH]1 (stereo not given)
inactive: [1] 0.101 | [2] 0.00949 | [3] 0.131 | [4] 0.0599

C/C1=C\CC(C)(C)/C=C\CC2(C)OC2CC1 (stereo not given)
inactive: [1] 0.0693 | [2] 0.00465 | [3] 0.118 | [4] 0.162

CC(C)CCC[C@@H](C)[C@H]1CC[C@H]2C3=CC[C@H]4C[C@@H](O)CC[C@]4(C)[C@H]3CC[C@]12C
inactive: [1] -0.0717 | [2] -0.021 | [3] 0.0758 | [4] 0.0695

C[C@H]1COC2=C1C(=O)C(=O)c1c2ccc2c1CCCC2(C)C
active: [19] -0.196 | [20] -0.308
inactive: [9] 0.0338 | [10] 0.0754 | [11] 0.0526 | [12] 0.0683 | [13] 0.0196 | [14] 0.0264 | [15] -0.0315 | [16] -0.0274 | [17] 0.0932 | [18] -0.035

CCN1CCC[C@H]1CNC(=O)c1c(OC)ccc(I)c1O
inactive: [5] 0.251 | [6] 0.174 | [7] 0.0364 | [8] 0.15

Cc1ccsc1C=C1SC(=S)N(CC(=O)O)C1=O
inactive: [1] 0.0973 | [2] 0.0799 | [3] 0.133 | [4] 0.152

C=CCN1C(=O)/C(=C2\SC(=S)N(c3c(C)n(C)n(-c4ccccc4)c3=O)C2=O)c2ccccc21
inactive: [1] -0.0187 | [2] -0.00404 | [3] 0.0713 | [4] -0.0309

OCC(O)C1NCC(O)C1O (stereo not given)
inactive: [5] 0.0417 | [6] 0.103 | [7] 0.000766 | [8] 0.0189

Cc1cc(N)c2ccccc2[n+]1CCCCCCCCCC[n+]1c(C)cc(N)c2ccccc21
active: [3] -1.46 | [4] -0.54 | [7] -0.865 | [8] -0.463
inactive: [1] 0.139 | [2] 0.0436 | [5] 0.122 | [6] 0.0489

CC[C@H]1C(=O)OC[C@@H]1Cc1cccn1C
inactive: [1] 0.154 | [2] 0.0128 | [3] 0.143 | [4] 0.0953

CC12CCCC(O)(C1)C1CC(C)(C)C1CC2 (stereo not given)
inactive: [1] 0.066 | [2] -0.02 | [3] 0.0972 | [4] 0.0732

Oc1ccc2c(c1)OC[C@H]1c3cc4c(cc3O[C@@H]21)OCO4
inactive: [1] 0.0543 | [2] -0.104 | [3] 0.119 | [4] 0.0894

Oc1ccc([C@@H]2Oc3ccc(O)cc3[C@@H]3CCC[C@@H]32)cc1
inactive: [9] -0.0128 | [10] 0.0648 | [11] -0.0264 | [12] -0.0313 | [13] -0.0384 | [14] 0.0122 | [15] -0.0259 | [16] 0.00446 | [17] -0.0456 | [18] 0.0022 | [20] -0.0464
active: [19] -0.181

Oc1ccc([C@H]2Oc3cc(O)cc(O)c3C[C@H]2O)cc1
inactive: [1] 0.0303 | [2] -0.000667 | [3] 0.0839 | [4] -0.00856

COc1cc(CN2CCN(Cc3cccc(OC)c3OC)CC2)c([N+](=O)[O-])cc1OC
inactive: [1] 0.00876 | [2] 0.0541 | [3] 0.119 | [4] -0.0278

CC1(C)OC(=O)CC(O)[C@@]2(C)C1CC(=O)[C@]1(C)C2CCC2(C)C(c3ccoc3)OC(=O)[C@H]3O[C@]321 (stereo not given in full)
inactive: [1] 0.0277 | [2] 0.0481 | [3] 0.0671 | [4] 0.0691

C[C@]12CCC3c4ccc(OC(=O)CCC(=O)O)cc4CCC3C1CCC2=O (stereo not given in full)
inactive: [1] 0.126 | [2] 0.0832 | [3] 0.102 | [4] 0.0823

C=C/C(C)=C\C[C@@H]1[C@@]2(C)CCCC(C)(C)[C@@H]2CC[C@@]1(C)O
inactive: [1] 0.0522 | [2] 0.0309 | [3] 0.126 | [4] 0.0611

COc1cc2c(cc1O)CC[C@@H]1[C@@H]2CC[C@]2(C)[C@@H](O)CC[C@@H]12
active: [19] -1.25 | [20] -0.177
inactive: [9] 0.0202 | [10] 0.0975 | [5] 0.11 | [6] 0.04 | [11] 0.0934 | [12] 0.0693 | [13] -0.0172 | [14] 0.0926 | [7] 0.0437 | [8] 0.0893 | [15] 0.045 | [16] 0.00908 | [17] -0.104 | [18] -0.0169

C[C@]12CCC3c4ccc(OS(=O)(=O)O)cc4CCC3C1CC[C@H]2O (stereo not given in full)
inactive: [1] 0.0646 | [2] 0.0512 | [3] 0.0988 | [4] 0.092

C[C@]12CC[C@@H]3c4ccc(O)cc4CC[C@H]3[C@@H]1CC[C@@H]2O
inactive: [9] 0.029 | [10] -0.00908 | [1] 0.122 | [2] 0.00576 | [5] 0.147 | [6] 0.0497 | [11] 0.101 | [12] 0.0915 | [13] 0.111 | [14] 0.0539 | [3] 0.0979 | [4] 0.0174 | [7] 0.0738 | [8] 0.0113 | [15] 0.127 | [16] 0.0786 | [17] 0.135 | [18] 0.0545 | [19] 0.166 | [20] 0.0719

COc1ccccc1CN1CCN(Cc2ccc(OC)c(OC)c2)CC1
inactive: [1] 0.0157 | [2] 0.078 | [3] 0.0565 | [4] 0.0117

CC(C)(C)c1ccccc1OCC(O)CN1CCCCC1 (stereo not given)
inactive: [1] 0.09 | [2] 0.0909 | [3] 0.176 | [4] 0.0864

CC(=O)Oc1ccc(-c2coc3cc(OC(C)=O)ccc3c2=O)cc1
inactive: [1] 0.152 | [2] 0.0716 | [3] 0.0709 | [4] 0.0455

CCOC(=O)C1(O)Oc2cc(OC)cc(OC)c2C(=O)C1c1ccccc1 (stereo not given)
inactive: [1] 0.122 | [2] 0.103 | [3] 0.112 | [4] 0.086
